This is a sample that favours compounds with a hit; in the whole collection about 1.2% have one here.
KinaseGlo FLuc = Counterscreen for Luciferase (Kinase-Glo TM) Inhibition. Potency, µM (doses to about 38.3 µM), without a hit: top-dose activity change, negative = inhibition, most hits filed as inhibitors. Kinase-Glo luciferase, ATP luminescence, 8 min. hit rate 0.28% among 200,000. Luciferin 4-monooxygenase (Photuris pensylvanica), Q27757; active means well fitted inhibition curve with a large enough effect; inconclusive means small, poorly fitted or top-dose-only effect; further: potency means the concentration at half of the fitted maximal effect; nearly all actives have a fitted effect of over 60% in size
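Substrate mix (final 50 mM imidazole pH 7.2, 50 mM KCl, 7 mM MgCl2, 10 uM ATP, 0.01% Tween 20, 0.05% BSA) plus pin-tool compound, then Kinase-Glo detection mix; 8 min ambient, luminescence read.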
KCNH2 3.1 block = qHTS for Inhibitors of KCHN2 3.1: Mutant qHTS; AID 720553, 2013; Potassium voltage-gated channel subfamily H member 2, brain isoform KCNH2 3.1 (human); U2OS KCNH2 3.1, thallium flux FluxOr; hits give low values; hit rate 0.95% among 340,000; activity change, % (tested at about 1.8 µM);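 active means maximum activity change below -70%; inconclusive means maximum activity change from -70% to -50%; inactive means maximum activity change above -50%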;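 further: thallium influx rate constant from kinetic fluorescence after stimulation buffer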
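Channel expression came from 3.1 mutant virus (1.77 x 10^8 /mL) applied to suspended U2OS cells for 4 h. Flux was tracked with FluxOr dye plus Red40 quencher, and kinetic rate constants normalized to controls.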
hERG WT inh = qHTS for Inhibitors of KCHN2 3.1: Wildtype qHTS. Voltage-gated inwardly rectifying potassium channel KCNH2 (Homo sapiens), Q12809. U2OS, BacMam KCNH2, thallium flux FluxOr; hits give low values. activity change, % at 1.84 µM. hit rate 0.37% among 340,000;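 active means maximum activity change below -70%; inconclusive means maximum activity change between -70% and -50%; inactive means maximum activity change above -50%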
Target sequence (Q12809 whole entry, looked up): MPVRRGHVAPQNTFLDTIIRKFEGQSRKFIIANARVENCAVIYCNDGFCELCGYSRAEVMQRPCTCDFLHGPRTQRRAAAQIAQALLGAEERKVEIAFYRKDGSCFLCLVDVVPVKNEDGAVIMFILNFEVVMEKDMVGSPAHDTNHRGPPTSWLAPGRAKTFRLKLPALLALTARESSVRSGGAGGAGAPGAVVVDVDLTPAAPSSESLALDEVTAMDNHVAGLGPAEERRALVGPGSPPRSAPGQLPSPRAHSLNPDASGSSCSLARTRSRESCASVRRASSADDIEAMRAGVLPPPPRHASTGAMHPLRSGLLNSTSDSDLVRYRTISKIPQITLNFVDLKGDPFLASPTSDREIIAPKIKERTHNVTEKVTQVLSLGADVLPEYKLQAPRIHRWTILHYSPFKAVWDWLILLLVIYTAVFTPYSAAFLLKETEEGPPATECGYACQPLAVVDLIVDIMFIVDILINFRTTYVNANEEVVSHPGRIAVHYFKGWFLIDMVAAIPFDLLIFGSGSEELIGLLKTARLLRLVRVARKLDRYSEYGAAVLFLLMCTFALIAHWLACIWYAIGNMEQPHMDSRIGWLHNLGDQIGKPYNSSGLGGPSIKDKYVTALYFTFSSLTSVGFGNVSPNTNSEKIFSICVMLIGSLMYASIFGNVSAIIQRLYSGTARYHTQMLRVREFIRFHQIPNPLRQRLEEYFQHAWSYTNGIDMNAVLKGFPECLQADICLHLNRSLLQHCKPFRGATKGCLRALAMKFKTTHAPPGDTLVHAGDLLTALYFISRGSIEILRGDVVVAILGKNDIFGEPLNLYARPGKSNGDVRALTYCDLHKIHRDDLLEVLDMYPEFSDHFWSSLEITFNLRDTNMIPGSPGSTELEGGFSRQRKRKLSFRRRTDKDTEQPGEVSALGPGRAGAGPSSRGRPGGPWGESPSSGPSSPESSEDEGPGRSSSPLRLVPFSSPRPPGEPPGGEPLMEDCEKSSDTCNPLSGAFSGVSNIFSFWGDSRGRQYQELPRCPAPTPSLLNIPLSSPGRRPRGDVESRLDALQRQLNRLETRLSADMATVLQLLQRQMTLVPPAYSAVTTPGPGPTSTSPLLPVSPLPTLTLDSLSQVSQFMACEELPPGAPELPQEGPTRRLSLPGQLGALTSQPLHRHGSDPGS
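U2OS cells transduced with wild-type KCNH2 virus are loaded with FluxOr dye for 45 min, and thallium flux is measured in kinetic reads before and after stimulation buffer. Rate constants are normalized to DMSO controls.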
* hit, by the source's call; i = inactive; ? = inconclusive; · = no result shown; ! = repeats disagree; [ ] = remark or other dose. On the % scale 0 is the no-effect control and ±100 the full control effect.

SMILES	KinaseGlo FLuc	KCNH2 3.1 block	hERG WT inh
CCCCCCn1c(=O)n2n(c1=O)[C@@H]1CN(S(=O)(=O)c3ccc(C)cc3)C[C@]1(O)[C@@H](OC(=O)NCc1ccco1)C2	·	-1.7	3.3
CC(=O)Nc1ccc(S(=O)(=O)NC(C)c2ccccc2)cc1 (configuration not stated)	·	9.3	4.9
O=C(CCc1nnc2ccc(N3CCC4(CC3)OCCO4)nn12)N1CCCCC1	·	24.7	0.3
O=C(O)COCCN1CCN([C@@H](c2ccccc2)c2ccc(Cl)cc2)CC1	2.9%[17.1 µM]	·	·
CCN1/C(=c2/s/c(=C3/C(=O)N(c4ccccc4)N=C3C)n(CC)c2=O)C=Cc2ccccc21	·	-14.2	-6.7
O=C(c1ccc(C(F)(F)F)cc1)C1CCCN(C(=O)c2cnccn2)C1 (configuration not stated)	-0.4%	8.0	3.2
Cc1ccc(NC(=O)C2CCN(C(=O)c3ccco3)CC2)cc1	·	-85.4*	-19.7
CCCc1cc(=O)[nH]c2nnc(SCC(=O)NCc3ccc4c(c3)OCO4)n12	·	10.9	0.7
COc1cc(C=O)ccc1Oc1ccc(S(=O)(=O)N2CCOCC2)cc1[N+](=O)[O-]	·	3.7	6.4
CCN1C(=O)CC2CCCC1C2 (configuration not stated)	·	12.9	-1.5
CC1(C)CC(=O)C=C(c2cccc(OC(=O)c3ccc(-c4ccccc4)cc3)c2)C1=O	·	-156.4*	-141.9*
CC1CCCN(S(=O)(=O)c2cccc(-c3cn4cccnc4n3)c2)C1 (configuration not stated)	-3.9%	-109.7*	6.5
Cc1cccc(N2C(=O)C(O)=C(C(=O)c3cccs3)C2c2ccc(C(C)C)cc2)n1 (configuration not stated)	·	0.4	-6.8
CCOC(=O)c1c(C)[nH]c(C)c1S(=O)(=O)N(C)CC(=O)Nc1cccc(C)n1	·	-3.1	-5.8
CCOc1ccccc1N1CCN(C(=O)NCc2ccc(F)cc2)CC1	·	-26.3	-0.1
O=C(NCCCn1ccnc1)c1cc(-c2ccc(Cl)cc2)nc2ccccc12	-1.2%	-81.8*	-79.2*
CCCN(CCC)CC(O)CN(c1ccccc1)S(=O)(=O)c1ccc(C)cc1 (configuration not stated)	0.7%	-80.6*	-96.3*
NC(=O)C1=C[C@@H](c2csc3ccccc23)C[C@@H](OCCCCO)O1	·	15.7	1.5
COc1ccc(C(CCNCc2ccccc2)c2ccc(F)cc2)cc1 (configuration not stated)	5.6%	-75.4*	-15.5
COc1cc(C(=O)NCCc2ccc(S(N)(=O)=O)cc2)cc(OC)c1OC	·	4.6	-19.1
O=C(Cn1sc2ccccc2c1=O)N1CCN(C(=O)c2ccco2)CC1	·	6.8	3.7
O=C(Nc1ccc(CN2CCOCC2)cc1)c1ccc(-c2cccc(Cl)c2)o1	-6.8%	-49.4	-0.6
Cc1ccc(C(=O)NNC(=O)C2CCN(S(=O)(=O)c3ccc(C)cc3)CC2)cc1	·	0.5	-3.0
Cc1ccc(S(=O)(=O)N(CC(O)CN2CCCCC2)c2ccccc2)cc1 (configuration not stated)	-2.0%	-32.4	24.0
COc1cc(/C=N/NC(=O)c2cc(-c3cccc(Br)c3)nc3ccccc23)cc(OC)c1O	·	-1.0	0.0
SMILES	KinaseGlo FLuc	KCNH2 3.1 block	hERG WT inh
CCOC(=O)c1c(/N=C/C2C(=O)CC(C)(C)CC2=O)sc2c1CCCC2	-0.7%	19.7	-8.9
O=c1cc(-c2cccc(F)c2)[nH]c2ccccc12	3.0%[39.9 µM]	-70.7*	2.3
CC1(C)CC(/C=C/c2ccccc2)=Nc2ccccc2N1	·	-2.1	-1.7
O=C1C=CC2=C3c4cc(O)c(O)cc4C[C@]3(O)COC2=C1	-2.0%	·	·
CCN(C(=O)c1ccc(=O)[nH]c1)c1c(N)n(Cc2ccccc2)c(=O)[nH]c1=O	·	-4.6	6.6
Cc1ncc2c(c1O)COP(=O)(O)OC2	-1.4%	·	·
O=C1CC(c2ccccc2Cl)=NN(c2ncnc3ccccc23)C1=O	-0.8%	7.9	-3.9
COc1ccc(F)cc1C(=O)C1CCCN(Cc2cccn2-c2cccnc2)C1 (configuration not stated)	-1.5%	-19.3	14.1
CCN(CC)c1ccc(/C=C/C(=O)C2C(=O)C=C(C)OC2=O)cc1 (configuration not stated)	?	-78.2*	?
COc1cc(/C=N\NC(=O)C(C)(C)O)ccc1OC/C=C/c1ccccc1	·	3.0	-1.5
COc1ccc2cc(C3=CCCC3(C)C(=O)O)ccc2c1 (configuration not stated)	·	11.4	0.0
CN(C)CC(O)COC(c1ccc(Cl)cc1)c1ccc(Cl)cc1 (configuration not stated)	-2.1%	-88.2*	-43.4
CCN1C(=O)[C@H]2[C@@H](c3ccc(C(F)(F)F)cc3)N[C@]3(CCCN(Cc4ccc(C(F)(F)F)cc4)C3=O)[C@H]2C1=O	·	-7.7	-10.5
CCOC(=O)c1ccc(NC(=S)N(CCCN2CCCC2)Cc2cccs2)cc1	-1.7%	?	?
CCOC(=O)C1CCN(C(=O)c2ccc3c(=O)n4nc(Nc5ccccc5)sc4nc3c2)CC1	·	-79.5*	-2.8
O=C(CCCn1c(=S)[nH]c2ccsc2c1=O)NCCc1ccccc1	·	16.7	7.2
Brc1ccc2ncnc(NCc3ccco3)c2c1	-4.1%	-2.0	-2.2
Nc1ccc2nc(-c3ccccn3)[nH]c2c1	11.2µM*	-16.5	4.3
Cc1cc(N)c2cc(NC(=O)Nc3ccc4nc(C)cc(N)c4c3)ccc2n1	-7.4%[7.66 µM]	·	·
O=C(c1ccc(C(F)(F)F)cc1)C1CCCN(Cc2cccn2-c2ncccn2)C1 (configuration not stated)	-2.2%	-110.7*	-111.5*
O=C(c1ccccc1)c1ccccc1N1C(=O)C=CC1=O	·	0.5	-4.2
O=C(Cn1nnc(-c2ccccc2F)n1)N1CCCCC1	·	-133.8*	-7.4
COc1ccc(NC(=O)CN2CCN(CC(=O)Nc3ccc(F)cc3)CC2)cc1Cl	·	-91.2*	1.7
CC(C)(C)c1csc(N/N=C/c2ccc(O)cc2)n1	·	-0.3	0.9
Cc1nc2nc(CCNS(=O)(=O)c3ccc(Cl)cc3)cn2nc1C	·	19.1	-11.3
SMILES	KinaseGlo FLuc	KCNH2 3.1 block	hERG WT inh
Cc1ccc(C(=O)CC(=O)c2ccc(C(C)(C)C)cc2)cc1	1.5%	-102.3*	6.7
NS(=O)(=O)c1ccc(N=Nc2cc3ccccc3c(C(=O)O)c2O)cc1	-2.6%[7.66 µM]	·	·
Cn1cc(CNCc2cnc3ccccn23)c(-c2ccc(Oc3ccccc3)cc2)n1	2.6%	-206.7*	i
Cc1cc(C)nc(/N=C(\N)Nc2ccc(-c3ccccc3)cc2)n1	-8.4%	-79.8*	31.6
CC1CCc2c(sc3nc(CN4CCN(S(=O)(=O)c5ccccc5[N+](=O)[O-])CC4)[nH]c(=O)c23)C1 (configuration not stated)	2.8%	-73.4*	-11.6
CSc1ccc(C(=O)C2CCCN(Cc3cccc4nccnc34)C2)cc1 (configuration not stated)	·	-108.1*	?
COc1ccc(Nc2nnc(SC(C(=O)Nc3cc(C)ccc3C)c3ccccc3)s2)cc1 (configuration not stated)	0.7%	-6.1	1.4
Cn1cc(C(=O)c2ccc(Cl)cc2Cl)cc1C(=O)N/N=C(\N)COc1ccc(F)cc1	-3.6%	-32.2	3.0
Cc1sc2nc(COC(=O)c3cccc(S(=O)(=O)N(C)c4ccccc4)c3)[nH]c(=O)c2c1C	-2.5%	33.2	-3.0
CCCCSc1nc2c([nH]1)c(=S)n(C)c(=O)n2C	·	8.2	-36.4
